Assays:
Format in all cases: functional
[1] = target: Solute carrier family 2, facilitated glucose transporter member 1 (Homo sapiens) (UniProt P11166); test: ST_JUDE_LEISH: Cytotoxicity at 2uM final concentration against transgenic Leishmania Mexicana promastigotes LmGLUT1 that are glucose transport deficient and complemented with the human glucose transporter GLUT1. Activity is measured by DNA content using SYBR green in vitro
[2] = target: Hexose transporter 1 (Plasmodium falciparum) (UniProt O97467); test: ST_JUDE_LEISH: Cytotoxicity at 2uM final concentration against transgenic Leishmania Mexicana promastigotes LmPfHT that are glucose transport deficient and complemented with the Plasmodium falciparum hexose transporter. Activity is measured by DNA content using SYBR green in vitro
[3] = target: Glucose transporter (Leishmania mexicana) (UniProt O61059); test: ST_JUDE_LEISH: Cytotoxicity at 2uM final concentration against transgenic Leishmania Mexicana promastigotes LmGT2 that are glucose transport deficient and complemented with the L. Mexicana glucose transporter 2. Activity is measured by DNA content using SYBR green in vitro

Sequence of Solute carrier family 2, facilitated glucose transporter member 1 (Homo sapiens) (P11166 whole entry): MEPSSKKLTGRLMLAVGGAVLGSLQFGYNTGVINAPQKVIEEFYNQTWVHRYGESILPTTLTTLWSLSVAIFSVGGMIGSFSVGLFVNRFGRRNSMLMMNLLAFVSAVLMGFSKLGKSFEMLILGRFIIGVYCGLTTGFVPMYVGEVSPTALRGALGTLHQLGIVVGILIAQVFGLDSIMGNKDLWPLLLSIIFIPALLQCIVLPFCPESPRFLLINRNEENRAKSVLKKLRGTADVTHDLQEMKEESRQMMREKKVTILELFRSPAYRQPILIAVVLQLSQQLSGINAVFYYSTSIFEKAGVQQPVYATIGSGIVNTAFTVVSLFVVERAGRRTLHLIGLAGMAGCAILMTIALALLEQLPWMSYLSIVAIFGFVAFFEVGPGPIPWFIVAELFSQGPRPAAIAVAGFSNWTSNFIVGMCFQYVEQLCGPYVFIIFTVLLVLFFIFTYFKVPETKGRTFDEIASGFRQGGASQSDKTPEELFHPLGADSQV

| Compound | inhibition [1] [%] | inhibition [2] [%] | inhibition [3] [%] |
| --- | --- | --- | --- |
| CC1(C)N=C(N)N=C(Nc2ccc(F)c(F)c2)N1 | 0.74 | 0.06 | -0.02 |
| CCNC(=O)Nc1cccc(-c2cccc(-c3nc4cccc(C)c4[nH]3)c2)c1 | 4.32 | 2.2 | 3.06 |
| CN(C(=O)c1cc2c(-c3cncnc3)cccc2[nH]1)c1ccccc1 | 2.07 | -0.81 | -0.72 |
| CN1CCCN(c2ccnc3cc4c(cc23)N(C(=O)c2ccc(Cl)cc2Cl)CC4)CC1 | -0.4 | 2.07 | 0.94 |
| Cc1ccc(/C=C/C(=O)NCCCCCN2CCC(c3c[nH]c4ccccc34)CC2)cc1 | 5.46 | 5.57 | 3.18 |
| CC(C)N1CCC(Oc2ccc(CN3CCN(C(c4ccccc4)c4ccc(Cl)cc4)CC3)cc2)CC1 (configuration not stated) | 6.88 | 3.12 | 2.61 |
| CC(=O)Nc1ccc(CN2CCC(NC(=O)c3ccc(-c4cccc(F)c4)s3)CC2)cc1 | 1.73 | 0.06 | 0.34 |
| CNC(=O)c1ccccc1Nc1nc(Nc2ccc(N3CCN(C)CC3)nc2)ncc1C | 12 | 11.3 | 9.03 |
| c1cc(-c2ccc(CNC3CC3)cc2)cc(-c2nc3ccccc3[nH]2)c1 | 4.18 | 1.98 | 0.68 |
| CCCCCCN1CCC(NCc2cccc(C#N)c2)CC1 | 0.29 | 0.77 | 2.03 |
| Cc1ccccc1OCCCc1c(C)nc(N)nc1N | 3.68 | 9.06 | 0.82 |
| COc1cc(OC)cc(C(=O)Nc2nc(-c3ccc(NC(=O)c4ccccc4)cc3)cs2)c1 | 16.3 | 9.26 | 5.46 |
| Nc1nc2ccc(S(=O)(=O)Nc3ccc(C(=O)N[C@@H](CCC(=O)O)C(=O)O)c(F)c3)cc2c(=O)[nH]1 | 0.57 | 1.22 | 1.53 |
| Cc1ccc(NC(=O)Cc2noc(CC3CCCN3C(=O)N[C@@H](C)c3ccccc3)n2)cc1 (some centres not stated) | 3.91 | 2.95 | 1.32 |
| Cc1cc(Nc2ccncc2)n2nc(C)c(-c3ccc(Cl)cc3)c2n1 | 11.6 | 9.35 | 8.71 |
| COc1ccccc1CNc1nc(Nc2ccccc2C)nc2ccccc12 | 38.4 | 54.5 | 14.4 |
| NC1CCN(c2nc(NCCCc3ccc(O)cc3)nc(NCc3ccccc3-c3ccccc3)n2)CC1 | 0.77 | 0.01 | 1.09 |

| Compound | inhibition [1] [%] | inhibition [2] [%] | inhibition [3] [%] |
| --- | --- | --- | --- |
| O=C(NC1CCN(c2ccc(F)cc2[N+](=O)[O-])CC1)c1cccs1 | 4.31 | 3.82 | 2.71 |
| COc1ccc(Nc2nccc(N3CCC(NC(=O)C(C)c4ccc(Cl)cc4)C3)n2)cc1 (configuration not stated) | -0.18 | 0.96 | 1.34 |
| O=C(Nc1cccc(CN2CCN(Cc3ccc(O)cc3)CC2)c1)c1cc2ccccc2s1 | 8.18 | 7.34 | 8.57 |
| COc1ccc2nccc([C@@H](O)CN3CCC(NCc4ccc5cccc(O)c5n4)CC3)c2c1 | 7.73 | 7.94 | 3.46 |
| COc1ccc(OCCCCON2C(=N)N=C(N)NC2(C)C)cc1 | 3.18 | 1.29 | 2.18 |
| O=S(=O)(NCCN1CCCC1)c1ccc(-c2cccc(CNCCc3cccs3)c2)cc1 | 5.24 | 5.07 | 3.91 |
| COc1ccc2nccc([C@@H](O)CN3CCC(NCc4ccc5c(c4)NC(=O)CS5)CC3)c2n1 | 0.52 | 2.86 | -3.81 |
| CCCOc1ccc(N2C(N)=NC(N)=NC2(C)C)cc1 | 3.43 | 1.16 | 2.09 |
| Cc1nc2ccccc2n1C1CC2CCC(C1)N2CCC1(c2ccccc2)CCN(C(=O)Nc2ccc(C(F)(F)F)cc2)CC1 (configuration not stated) | 4.65 | 4.07 | 1.78 |
| CC(C)(C)SCC(O)Cn1c2ccc(Br)cc2c2cc(Br)ccc21 (configuration not stated) | 2.07 | 0.65 | -0.28 |
| CC(=O)Nc1ccc(-c2nc3ccc(-c4nc5ccc(NC(C)=O)cc5[nH]4)cc3[nH]2)cc1 | 5.99 | 3.79 | 5.3 |
| Cc1cccc2nc(-c3cccc(-c4ccc(C(=O)N5CCCCC5C(C)O)cc4)c3)[nH]c12 (configuration not stated) | 4.05 | 4.66 | 5.64 |
| COc1cccc(-c2ccc3c(-c4ccc(F)cc4)cnc(N)c3c2)c1 | 5.2 | 4.32 | 2.91 |
| CO/C(=C\C=C\c1cc2cc(Cl)c(Cl)cc2[nH]1)C(=O)NCC(C)(C)CN(C)C | -1.89 | 2.21 | 1.65 |
| COc1cccc(NC(=O)NC2CCN(c3ccnc(Nc4cc(OC)c(OC)c(OC)c4)n3)C2)c1 (configuration not stated) | 1.18 | -1.6 | 5.86 |
| CCCc1c(Cl)cc(CNCCCNc2nc3ccncc3[nH]2)cc1Cl | 1.35 | 3.89 | 1.39 |
| COc1ccc(-c2cc(C(=O)N[C@@H](CC3CCCCC3)C(=O)NCCN3CCCC3)ccc2O)cc1 | 0.33 | 1.9 | 1.32 |

— ChEMBL document CHEMBL3433997, “St. Jude Leishmania screening dataset” (2016)
